Source: PubChem BioAssay (several laboratories)
MRP-1 activ: activates MRP-1; H69AR cells + doxorubicin, viability rescue, CellTiter-Glo; viability increase, % at 10 µM; hit rate 0.61% among 140,000; AID 799;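 active means viability gain under doxorubicin at or above a set limit, the compound median plus 3 SD, cut at about 4.7% in these data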;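 further: MRP-1 overexpressing cells given doxorubicin 25 µM after compound pretreatment; 18-22 h compound pretreatment then 72 h with doxorubicin before readout; 0% = doxorubicin-only wells and 100% = vehicle-treated cells without doxorubicin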
CYP2C19 inhib: blocks human cytochrome P450 2C19. P33261. CYP2C19 Supersomes, luciferin-H EGE luminescence, 30 min. inhibition, % at 5 µM. hit rate 21% among 96,000. AID 778;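 active means CYP2C19 inhibition above a set limit at 5 µM in the primary screen, cut at about 50% in these data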;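 further: plate controls were negative control wells for no effect and 2.5 mM tranylcypromine positive control for full effect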
Target sequence (P33261 whole entry, looked up): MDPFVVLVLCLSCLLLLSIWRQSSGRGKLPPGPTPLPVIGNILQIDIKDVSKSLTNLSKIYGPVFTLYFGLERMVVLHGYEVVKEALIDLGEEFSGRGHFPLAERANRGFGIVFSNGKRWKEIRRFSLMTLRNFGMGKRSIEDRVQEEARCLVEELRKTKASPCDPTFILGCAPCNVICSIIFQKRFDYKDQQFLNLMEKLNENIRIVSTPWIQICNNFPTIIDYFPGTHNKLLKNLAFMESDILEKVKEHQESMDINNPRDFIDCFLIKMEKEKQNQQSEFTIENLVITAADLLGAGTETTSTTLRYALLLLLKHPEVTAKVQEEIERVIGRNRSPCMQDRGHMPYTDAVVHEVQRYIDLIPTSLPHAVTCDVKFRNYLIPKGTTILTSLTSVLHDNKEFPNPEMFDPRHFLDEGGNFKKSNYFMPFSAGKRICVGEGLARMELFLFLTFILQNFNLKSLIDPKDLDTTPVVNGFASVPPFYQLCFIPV
CYP2C9 activ: activators of human CYP2C9; P11712; recombinant CYP2C9, luciferin-H conversion, luminescence; hits give high values; factor 1 = untreated enzyme, 0 = blocked; activation factor at 5 µM; hit rate 1.4% among 96,000; AID 1024;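 active means activation factor of 2 or more for CYP2C9 at a 5 µM dose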;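 further: 0 = sulfaphenazole-blocked wells and 1 = vehicle-only wells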
CYP2C9 inhib: blocks human cytochrome P450 2C9 | CYP2C9 Supersomes, luciferin-H conversion, luminescence | inhibition, % at 5 µM | hit rate 20% among 96,000 | AID 777;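 active means blocking of liver enzyme CYP2C9 beyond about 50% at 5 µM, limit read from the data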
MRP reversal: MRP-mediated drug resistance reversal; differential viability (reversal), % at 10 µM; AID 602; H69AR cells + 2 uM doxorubicin, CellTiter-Glo, 72 h; hit rate 0.04% among 85,000;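 active means viability drop by adding the cancer drug above about 55%, with treated viability meeting a 40% cutoff, limit read from the data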;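 further: viability without doxorubicin minus viability with 2 µM doxorubicin for each compound; larger differential means the compound sensitizes cells more to doxorubicin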
CYP2C19 activ: cytochrome P450 2C19 (human) activation. P33261. 96,000 tested, under 10 active. AID 1025. recombinant CYP2C19, luciferin-H EGE luminescence; hits give high values; 0 = fully inhibited enzyme, 1 = untreated enzyme. activation factor at 5 µM;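 active means activation factor of at least 2 at 5 µM in the primary screen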;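 further: 0 = wells with 2.5 mM tranylcypromine and 1 = vehicle-only wells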
Numbers without * were called inactive; · = not tested or not shown. Most compounds without a hit are left out; they make up all but 21% or so of the library.

SMILES | MRP-1 activ | CYP2C19 inhib | CYP2C9 activ | CYP2C9 inhib | MRP reversal | CYP2C19 activ
COc1ccc(C2CC(c3ccc(OC)cc3)n3nc(N)nc3N2)cc1 (stereo not given) | · | 0 | 0.9 | 9 | -4 | 1
COc1cccc(C(=O)Oc2cc(N)n(S(=O)(=O)c3ccc(C)cc3)n2)c1OC | 1 | 9 | 0.2 | 76* | -10 | 0.9
Cc1occc(=O)c1OC(=O)Nc1ccccc1 | -1 | -15 | 1.1 | -13 | -15 | 1.1
COc1ccc(OC)c2[nH]c(=O)c(CCNC(=O)c3ccc(S(=O)(=O)N4CCCC4)cc3)cc12 | -2 | 44 | 0.4 | 62* | -20 | 0.6
O=C(NCCc1ccccc1)c1cnn2c(C(F)F)cc(C3CC3)nc12 | -2 | 87* | 0.5 | 46 | -22 | 0.1
COCCn1nnnc1CN(Cc1ccco1)Cc1cc2cc3c(cc2[nH]c1=O)OCO3 | -3 | 10 | 1 | -4 | 6 | 0.9
CC1CCN(c2nc3ccccc3nc2C(C#N)S(=O)(=O)c2ccccc2)CC1 (stereo not given) | · | · | · | · | -1 | ·
CC1CCCCN1CCCNC(=O)c1ccc2c(=O)n(CCc3ccccc3)c(=O)[nH]c2c1 (stereo not given) | -2 | 87* | 0.2 | 79* | 11 | 0.1
O=C(C(Cc1ccccc1)n1cccc1)N1CCN(Cc2ccccc2)CC1 (stereo not given) | -1 | 23 | 0.4 | 62* | 6 | 0.8
O=C(O)c1ccc(C(=O)c2ccc3c(c2)C(=O)N(Cc2ccco2)C3=O)cc1 | -1 | 10 | 0.6 | 44 | 4 | 0.9
CC1(C)CC(=O)C(/C=N/n2c(C(F)(F)F)nc3ccccc3c2=O)=C(O)C1 | 0 | -9 | 0.7 | 30 | -6 | 1.1
CCOc1ccc2cc(C#N)c(SCC(=O)N3CCC(C)CC3)nc2c1 | -1 | 22 | 0.4 | 63* | -12 | 0.8
CCOC(=O)c1ccc(NC(=O)C(CC)(CC)C(=O)OCC)cc1 | 3 | 77* | 0.4 | 65* | 21 | 0.2
COc1ccc(NC(=O)CC2C(=O)N(c3ccc(OC)cc3)C(=O)N2CCc2cccs2)cc1 (stereo not given) | 4 | · | · | · | · | ·
CN(C)S(=O)(=O)c1cccc(NC(=O)c2ccc(N3CCOCC3)c([N+](=O)[O-])c2)c1 | 0 | · | · | · | · | ·
COc1ccc(C(=O)NC(=S)NCc2ccco2)cc1OC | -1 | 54* | 0.3 | 70* | · | 0.5
c1ccc(Oc2cccc(OCCn3cncn3)c2)cc1 | 0 | 95* | 0.3 | 68* | 1 | 0.1
CC1CN(Cc2cc(=O)n3ccsc3n2)CC(C)O1 (stereo not given) | -1 | 6 | 0.9 | 8 | 1 | 0.9
O=S(=O)(NCc1ccc2c(c1)OCO2)c1ccc2oc3ccccc3c2c1 | · | · | · | · | 3 | ·
CCOC(=O)N1CCC(NC(=O)CN2C(=O)CSc3nc(C)cc(C)c32)CC1 | -2 | 61* | 0.7 | 26 | 10 | 0.4
c1ccc(-c2nc3cc4ccccc4cc3[nH]2)nc1 | -2 | 80* | 0.5 | 46 | -3 | 0.2
O=S(=O)(Cc1ccccc1)N1CCc2ccccc21 | -4 | 69* | 0.7 | 35 | -29 | 0.3
O=C(O)C(Cc1c[nH]c2ccccc12)NS(=O)(=O)c1cccc2nsnc12 (stereo not given) | -1 | · | · | · | 7 | ·
Cc1ccc(S(=O)(=O)/C(C#N)=C/c2c(N3CCN(C)CC3)nc3c(C)cccn3c2=O)cc1 | -1 | 9 | 0.2 | 85* | 2 | 0.9
CCOC(=O)c1c(C)[nH]c(C(=O)CSc2nnnn2-c2ccc(C)cc2)c1C | -3 | 54* | 0.6 | 36 | 0 | 0.5
SMILES | MRP-1 activ | CYP2C19 inhib | CYP2C9 activ | CYP2C9 inhib | MRP reversal | CYP2C19 activ
COc1cccc(CNC(=O)C2CCN(S(=O)(=O)c3cccs3)CC2)c1 | -1 | 32 | 0.8 | 21 | 5 | 0.7
COc1ccc(NS(=O)(=O)c2cccc(C(=O)OCC(=O)Nc3cc(C)on3)c2)cc1 | -1 | 10 | 0.3 | 71* | 1 | 0.9
CCOc1ccccc1NC(=O)Cn1c(=O)n(CCC(=O)NC2CCCC2)c(=O)c2ccccc21 | -1 | 40 | 0.3 | 74* | 9 | 0.6
Cc1cc(=O)[nH]c(SCC(=O)Nc2ccc(Br)cc2)c1C#N | -3 | 95* | 0.1 | 93* | 7 | 0.1
COc1ccc(Nc2ncnc3sc(-c4ccccc4)cc23)cc1 | -1 | -15 | 1.1 | -9 | · | 1.1
Cn1cnnc1SC(C(=O)c1ccccc1)c1ccccc1 (stereo not given) | -4 | 81* | 1 | -4 | 14 | 0.2
Cc1cc(OCCCCN2C(=O)NC(C)(C)C2=O)cc(C)c1Cl | -2 | 76* | 1 | -4 | 0 | 0.2
Cc1c(NC(=O)C(C)NCC2CCCO2)c(=O)n(-c2ccccc2)n1C (stereo not given) | -1 | 4 | 1.1 | -7 | 10 | 1
Cc1ccc(N(NC(=O)C(O)(c2ccccc2)c2ccccc2)C(=O)CCl)cc1 | -5 | · | · | · | · | ·
CCN(CC(=O)NCc1ccc(F)cc1)CC(O)COCc1cccc(OC)c1 (stereo not given) | -1 | 67* | 0.3 | 67* | 2 | 0.3
C=CCNC(=O)c1oc2ccc(S(=O)(=O)N(CC)CC)cc2c1C | 2 | 24 | 0.5 | 47 | -19 | 0.8
Cc1c(C(=O)OCC(=O)N2CC(=O)Nc3ccccc32)oc2ccc(Br)cc12 | 0 | -26 | 1.3 | -29 | · | 1.3
Cc1cc(NCCN2CCOCC2)n2nc(C)c(-c3ccc(Cl)cc3)c2n1 | -7 | 46 | 0.4 | 57* | -3 | 0.5
CCN(CC)C(=O)CSc1nc2ccccc2c(=O)n1OC(C)C | -3 | 6 | 0.4 | 58* | 13 | 0.9
Cn1cccc1Cc1nnc(SCC(=O)NCc2ccccc2Cl)n1-c1ccc(F)cc1 | -3 | 52* | 0.4 | 62* | -9 | 0.5
O=C(NCCOc1ccccc1)C(c1ccccc1)c1ccccc1 | -2 | 12 | 0.8 | 21 | · | 0.9
COc1ccc(OC2OC3COC(C)(C)OC3C(O)C2NC(C)=O)cc1 (stereo not given) | 0 | · | · | · | -3 | ·
CC1CCC2(CC1)NC(=O)N(CC(=O)NC(=O)NC1CCCC1)C2=O (stereo not given) | 0 | 8 | 0.7 | 35 | -12 | 0.9
c1cc(-c2noc(-c3ccc4c(c3)OCO4)n2)ccn1 | · | · | · | · | 6 | ·
COc1ccc(S(=O)(=O)N(CCc2ccccc2)CC(=O)N/N=C/c2ccc3c(c2)OCO3)cc1 | 1 | · | · | · | · | ·
O=C(Nc1ccccc1)c1ccc(S(=O)(=O)N2CCCCC2)cc1 | -3 | · | · | · | · | ·
O=C(Cn1c(C(F)(F)F)nc2ccccc21)c1ccc(Cl)cc1 | -1 | 100* | 0.6 | 44 | · | 0
CN1CCC/C1=C/C=C1\SC(=S)NC1=O | -2 | · | · | · | · | ·
Cc1cc(C(=O)N/N=C/c2cccnc2)cs1 | -2 | · | · | · | · | ·
CCN(CCCNS(=O)(=O)c1ccc2c(c1)CCN2C(C)=O)c1cccc(C)c1 | -3 | 62* | 0.7 | 32 | 22 | 0.4
Cc1cc(C)n2nc(SCC(=O)N(C)Cc3ccccc3)nc2n1 | 0 | -6 | 1.2 | -22 | 2 | 1.1
CCOc1ccc(C(=O)/C=C/c2cn(CN3CCN(C)CC3)c3ccccc23)cc1 | -6 | 62* | 0.4 | 64* | -20 | 0.4
